The structures appear in SMILES notation. “And” between values parts separate entries of the source, which are not always exact repeats. Equal values may be shown once. Where a name gives a salt, the structure may show the parent alone.

What all share (test): cell viability relative to vehicle control; higher = less cytotoxic
What all share (conditions): 10 µM

For one assay, the system named is K562. The method, boiled down:
(§1)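 After removal of identity-inconsistent compounds, the Selleck bioactive, kinase and epigenetic probe libraries were screened on CRISPR-edited mutant clones and isogenic wild-type clones of four leukaemia lines. Plates were 384-well, each well holding 2000 cells in 50 µL medium and receiving a single 10 µM acoustically dispensed dose. CellTiter-Glo luminescence was read 48 h later, after the supernatant was taken off. Genedata Screener was used to express viability as percent of the on-plate vehicle control.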

Another assay deals with MARIMO. The method, boiled down:
as §1

In a further assay the test system is MOLM14. Summed up:
as §1

The subject of another assay is OCI-AML2. The method, boiled down: as §1

For the compound `CN1C(=O)[C@@H](NC(=O)c2cc(Cc3ccccc3)on2)COc2ccccc21`, the cell viability is 105% and 100% with K562 (SRSF2 genotype: SRSF2 P95H/wt); 105% with K562 (SRSF2 genotype: SRSF2 wt/wt); 98.9% in the assay with MARIMO (SRSF2 genotype: SRSF2 P95H/wt); 102% in the assay with MARIMO (SRSF2 genotype: SRSF2 wt/wt); 110% with MOLM14 (SRSF2 genotype: SRSF2 P95H/wt); 110% in the assay on MOLM14 (SRSF2 genotype: SRSF2 wt/wt). Also, the figures for the cell viability in the assay on OCI-AML2 (SRSF2 genotype: P95H/wt) and in the assay on OCI-AML2 (SRSF2 genotype: wt/wt) were 99.6% and 99.8%, respectively.

Take `CCC(C)C(NC(=O)C(C(C)CC)N(C)C(C)=O)C(=O)NC(C(=O)NC(CC(C)C)C(=O)C1(C)CO1)C(C)O` (configuration not stated) [Epoxomicin (BU-4061T)]: the cell viability in the assay on K562 (SRSF2 genotype: SRSF2 P95H/wt) was 1.56% and 1.91%; in the assay on K562 (SRSF2 genotype: SRSF2 wt/wt), 0.91%; in the assay with MARIMO (SRSF2 genotype: SRSF2 P95H/wt), 0.3%; in the assay with MARIMO (SRSF2 genotype: SRSF2 wt/wt) it was 0.71%; in the assay with MOLM14 (SRSF2 genotype: SRSF2 P95H/wt), 0.14%; in the assay on MOLM14 (SRSF2 genotype: SRSF2 wt/wt) it was 0.17%. For the same compound, the cell viability in the assay with OCI-AML2 (SRSF2 genotype: P95H/wt) came to 0.15%; in the assay with OCI-AML2 (SRSF2 genotype: wt/wt) it was 0.14%.

Consider `CCS(=O)(=O)Nc1ccc(Oc2ccc(F)cc2F)c(-c2cn(C)c(=O)c3[nH]ccc23)c1` [ABBV-075 (Mivebresib)], for which the cell viability was 20.9% and 13.8% with K562 (SRSF2 genotype: SRSF2 P95H/wt); 33.2% with K562 (SRSF2 genotype: SRSF2 wt/wt); 7.17% in the assay with MARIMO (SRSF2 genotype: SRSF2 P95H/wt); 9.37% in the assay on MARIMO (SRSF2 genotype: SRSF2 wt/wt); 1.9% in the assay on MOLM14 (SRSF2 genotype: SRSF2 P95H/wt); 1.8% in the assay on MOLM14 (SRSF2 genotype: SRSF2 wt/wt). In addition, the cell viability in the assay with OCI-AML2 (SRSF2 genotype: P95H/wt) was found to be 7.64%; with OCI-AML2 (SRSF2 genotype: wt/wt) it was 13.5%.

With `Cc1cc(C)c(CNC(=O)c2cc(-c3ccc(N4CCN(C)CC4)nc3)cc3c2c(C)cn3C(C)C)c(=O)[nH]1`, the cell viability in the assay on K562 (SRSF2 genotype: SRSF2 P95H/wt) is 83.8% and 78.9%; with K562 (SRSF2 genotype: SRSF2 wt/wt), 86%; with MARIMO (SRSF2 genotype: SRSF2 P95H/wt) it was 90.1%; in the assay with MARIMO (SRSF2 genotype: SRSF2 wt/wt) it was 94.2%; in the assay with MOLM14 (SRSF2 genotype: SRSF2 P95H/wt), 80.4%; in the assay on MOLM14 (SRSF2 genotype: SRSF2 wt/wt), 83.3%. Moreover, the cell viability in the assay with OCI-AML2 (SRSF2 genotype: P95H/wt) was 70.6%; in the assay with OCI-AML2 (SRSF2 genotype: wt/wt), 82.2%.

In the case of `COc1ccc(Cn2c3ncnc4c(ncn4Cc4ccc(OC)cc4)c-3nc2=O)cc1`, the cell viability in the assay on K562 (SRSF2 genotype: SRSF2 P95H/wt) is 1.11% and 1.3%; in the assay on K562 (SRSF2 genotype: SRSF2 wt/wt), 0.98%; in the assay on MARIMO (SRSF2 genotype: SRSF2 P95H/wt), 4.49%; in the assay with MARIMO (SRSF2 genotype: SRSF2 wt/wt) it was 17.2%; in the assay on MOLM14 (SRSF2 genotype: SRSF2 P95H/wt), 9.44%; in the assay on MOLM14 (SRSF2 genotype: SRSF2 wt/wt), 2.32%. For the same compound, the cell viability in the assay with OCI-AML2 (SRSF2 genotype: P95H/wt) was 4.12%; in the assay with OCI-AML2 (SRSF2 genotype: wt/wt), 5.63%.

For `Cc1cc(-c2cc(C)c(NCCCS(=O)(=O)O)c(C)c2)cc(C)c1N`, the cell viability with K562 (SRSF2 genotype: SRSF2 P95H/wt) was 106% and 93.5%; with K562 (SRSF2 genotype: SRSF2 wt/wt), 105%; with MARIMO (SRSF2 genotype: SRSF2 P95H/wt), 96.3%; in the assay on MARIMO (SRSF2 genotype: SRSF2 wt/wt), 111%; in the assay with MOLM14 (SRSF2 genotype: SRSF2 P95H/wt) it was 100%; with MOLM14 (SRSF2 genotype: SRSF2 wt/wt) it was 108%. For the same compound, the cell viability in the assay on OCI-AML2 (SRSF2 genotype: P95H/wt) was determined as 99.9%; with OCI-AML2 (SRSF2 genotype: wt/wt), 99%.

Turning to `Cc1ncc([N+](=O)[O-])n1CC(C)O` (configuration not stated) [Secnidazole (Flagentyl)], the cell viability in the assay on K562 (SRSF2 genotype: SRSF2 P95H/wt) was 100% and 109%; in the assay on K562 (SRSF2 genotype: SRSF2 wt/wt), 106%; with MARIMO (SRSF2 genotype: SRSF2 P95H/wt), 100%; in the assay on MARIMO (SRSF2 genotype: SRSF2 wt/wt) it was 105%; in the assay on MOLM14 (SRSF2 genotype: SRSF2 P95H/wt), 104%; with MOLM14 (SRSF2 genotype: SRSF2 wt/wt), 108%. Besides, the cell viability with OCI-AML2 (SRSF2 genotype: P95H/wt) stood at 114%; in the assay on OCI-AML2 (SRSF2 genotype: wt/wt), 93.1%.

Turning to `Cc1ccc(C(C)C)c(O)c1` [Thymol], the cell viability was 96.2% and 91.7% in the assay with K562 (SRSF2 genotype: SRSF2 P95H/wt); 99% in the assay on K562 (SRSF2 genotype: SRSF2 wt/wt); 97.9% in the assay with MARIMO (SRSF2 genotype: SRSF2 P95H/wt); 102% in the assay on MARIMO (SRSF2 genotype: SRSF2 wt/wt); 97.1% with MOLM14 (SRSF2 genotype: SRSF2 P95H/wt); 105% in the assay on MOLM14 (SRSF2 genotype: SRSF2 wt/wt). Moreover, the cell viability is 98.3% in the assay with OCI-AML2 (SRSF2 genotype: P95H/wt) and 101% in the assay with OCI-AML2 (SRSF2 genotype: wt/wt).

For the compound `C[C@@H](NCCCc1cccc(C(F)(F)F)c1)c1cccc2ccccc12` [AMG-073 HCl (Cinacalcet hydrochloride)], the cell viability with K562 (SRSF2 genotype: SRSF2 P95H/wt) was 21.9% and 38.4%; with K562 (SRSF2 genotype: SRSF2 wt/wt), 19.4%; with MARIMO (SRSF2 genotype: SRSF2 P95H/wt), 57.1%; in the assay with MARIMO (SRSF2 genotype: SRSF2 wt/wt), 50.4%; in the assay on MOLM14 (SRSF2 genotype: SRSF2 P95H/wt) it was 27%; with MOLM14 (SRSF2 genotype: SRSF2 wt/wt) it was 24.2%. Besides, the figures for the cell viability with OCI-AML2 (SRSF2 genotype: P95H/wt) and with OCI-AML2 (SRSF2 genotype: wt/wt) were 1.48% and 10.2%, respectively.

In general, cell viability refers to a read-out of living cells in per cent, often relative to untreated cells.
